# Laboratory results from the supplement of paper PMC9794691.
# Key:
# H1975 [1] = test: area under confluence curve of compound monotherapy; compare to DMSO control AUC of the same experiment (AUC (confluence x time, arbitrary))
# Summary of the method: (§1)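 Adenocarcinoma lines were grown in RPMI 1640 with 10% FBS at 37 °C and 5% CO2, seeded at 20,000–30,000 cells/well in 48-well plates, and treated the next day with test compound alone at one dose: 1 uM or the highest dose giving <50% parental inhibition. Every 3–4 days the wells were washed with PBS and the drug was refreshed, and medium was drug-free from the DTP stage (10–21 days). IncuCyte tracked confluence until wells given only an EGFR inhibitor regrew. Area under the confluence curve was calculated in Prism, taking the median of triplicates where run, and set beside the vehicle value from the same experiment.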
# HCC2279 [2] = test: as above
# Summary of the method: as §1
# HCC2935 [3] = test: as above
# Summary of the method: as §1
# HCC4006 [4] = test: as above
# Summary of the method: as §1
# HCC827 [5] = test: as above
# Summary of the method: as §1
# II-18 [6] = test: as above
# Summary of the method: as §1
# H1975 [7] = test: area under confluence curve of osimertinib + compound combination regimen (DTP regrowth); compare to osimertinib-only DTP control AUC of the same experiment (AUC (confluence x time, arbitrary)); conditions: test compound dose 300 nM, DMSO control AUC in same experiment: 14522
# Summary of the method: (§2)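 EGFR-mutant NSCLC lines went into 48-well plates at 20,000–30,000 cells/well in RPMI 1640 with 10% FBS and were kept at 37 °C, 5% CO2. Cells got either the EGFR inhibitor plus a fixed-dose test compound from the start through the persister stage (10–21 days) and then drug-free medium, or the inhibitor alone followed by the test compound. Medium was changed every 3–4 days until wells given only the inhibitor regrew to confluence. The endpoint was the area under the IncuCyte confluence–time curve, calculated in Prism and reported as the median of triplicates where available.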
# HCC2279 [8] = test: as above; conditions: test compound dose 300 nM, DMSO control AUC in same experiment: 40085
# Summary of the method: as §2
# HCC2935 [9] = test: as above; conditions: test compound dose 300 nM, DMSO control AUC in same experiment: 15413
# Summary of the method: as §2
# HCC4006 [10] = test: as above; conditions: test compound dose 300 nM, DMSO control AUC in same experiment: 10921
# Summary of the method: as §2
# HCC827 [11] = test: as above; conditions: test compound dose 300 nM, DMSO control AUC in same experiment: 48895
# Summary of the method: as §2
# II-18 [12] = test: as above; conditions: test compound dose 300 nM, DMSO control AUC in same experiment: 18482
# Summary of the method: as §2
# [13] = 300 nM, DMSO control AUC in same experiment: 11459
# [14] = 100 nM, DMSO control AUC in same experiment: 16638
compound,measurement,setting,value
COc1nnc2ccc(N3CCC(c4ccc(OCCN5CCN(C)C(=O)[C@H]5C)cc4)CC3)nn12,area under confluence curve,"H1975 [1]; 300 nM, DMSO control AUC in same experiment: 14522",6020
same,area under confluence curve,"HCC2279 [2]; 300 nM, DMSO control AUC in same experiment: 27284",21500
same,area under confluence curve,HCC2935 [3]; [13],13000
same,area under confluence curve,"HCC4006 [4]; 30 nM, DMSO control AUC in same experiment: 10921",6660
same,area under confluence curve,"HCC827 [5]; 300 nM, DMSO control AUC in same experiment: 48895",42000
same,area under confluence curve,"II-18 [6]; 30 nM, DMSO control AUC in same experiment: 18996",14400
COC(=O)c1ccc([C@H]2c3[nH]c4ccccc4c3C[C@H](C(=O)OC)N2C(=O)CCl)cc1,area under confluence curve,"H1975 [1]; 100 nM, DMSO control AUC in same experiment: 26010",25200
same,area under confluence curve,"HCC2279 [2]; 100 nM, DMSO control AUC in same experiment: 9426",9000
same,area under confluence curve,"HCC2935 [3]; 100 nM, DMSO control AUC in same experiment: 11459",11700
same,area under confluence curve,HCC4006 [4]; [14],16200
same,area under confluence curve,"HCC827 [5]; 100 nM, DMSO control AUC in same experiment: 35394",29100
same,area under confluence curve,"II-18 [6]; 100 nM, DMSO control AUC in same experiment: 13556",7620
Cn1cnc2c(F)c(Nc3ccc(Br)cc3Cl)c(C(=O)NOCCO)cc21 [Selumetinib] + C=CC(=O)Nc1cc(Nc2nccc(-c3cn(C)c4ccccc34)n2)c(OC)cc1N(C)CCN(C)C [osimertinib],area under confluence curve,"H1975 [7]; dosing schedule: sequential, osimertinib-only DTP control AUC in same experiment: 12533",2580
same,area under confluence curve,"H1975 [7]; dosing schedule: upfront, osimertinib-only DTP control AUC in same experiment: 18969",10100
same,area under confluence curve,"HCC2279 [8]; dosing schedule: sequential, osimertinib-only DTP control AUC in same experiment: 15997",8900
same,area under confluence curve,"HCC2279 [8]; dosing schedule: upfront, osimertinib-only DTP control AUC in same experiment: 28057",9080
same,area under confluence curve,"HCC2935 [9]; dosing schedule: sequential, osimertinib-only DTP control AUC in same experiment: 7139",12800
same,area under confluence curve,"HCC2935 [9]; dosing schedule: upfront, osimertinib-only DTP control AUC in same experiment: 19044",9550
same,area under confluence curve,"HCC4006 [10]; dosing schedule: sequential, osimertinib-only DTP control AUC in same experiment: 14882",9590
same,area under confluence curve,"HCC4006 [10]; dosing schedule: upfront, osimertinib-only DTP control AUC in same experiment: 18913",11700
same,area under confluence curve,"HCC827 [11]; dosing schedule: sequential, osimertinib-only DTP control AUC in same experiment: 18675",11400
same,area under confluence curve,"HCC827 [11]; dosing schedule: upfront, osimertinib-only DTP control AUC in same experiment: 25542",11100
same,area under confluence curve,"II-18 [12]; dosing schedule: sequential, osimertinib-only DTP control AUC in same experiment: 21014",16200
same,area under confluence curve,"II-18 [12]; dosing schedule: upfront, osimertinib-only DTP control AUC in same experiment: 27084",14400
Cc1nc(Nc2ncc(C(=O)Nc3c(C)cccc3Cl)s2)cc(N2CCN(CCO)CC2)n1 [Dasatinib],area under confluence curve,"H1975 [1]; 100 nM, DMSO control AUC in same experiment: 14522",4980
same,area under confluence curve,"HCC2279 [2]; 100 nM, DMSO control AUC in same experiment: 29252",28300
same,area under confluence curve,"HCC2935 [3]; 100 nM, DMSO control AUC in same experiment: 13875",10400
same,area under confluence curve,HCC4006 [4]; [14],11900
same,area under confluence curve,"HCC827 [5]; 100 nM, DMSO control AUC in same experiment: 30859",25600
same,area under confluence curve,"II-18 [6]; 30 nM, DMSO control AUC in same experiment: 11408",10100
NC1(C(=O)N[C@@H](CCO)c2ccc(Cl)cc2)CCN(c2nc[nH]c3nccc2-3)CC1 [Capivasertib],area under confluence curve,"H1975 [1]; 300 nM, DMSO control AUC in same experiment: 26010",22500
same,area under confluence curve,"HCC2279 [2]; 300 nM, DMSO control AUC in same experiment: 29252",28500
same,area under confluence curve,HCC2935 [3]; [13],6510
same,area under confluence curve,"HCC4006 [4]; 300 nM, DMSO control AUC in same experiment: 16794",16700
same,area under confluence curve,"HCC827 [5]; 300 nM, DMSO control AUC in same experiment: 27404",28500
same,area under confluence curve,"II-18 [6]; 300 nM, DMSO control AUC in same experiment: 13556",11600
C[C@@H](Nc1cc(F)cc(F)c1)c1cc(C(=O)N(C)C)cc2c(=O)cc(N3CCOCC3)oc12,area under confluence curve,"H1975 [1]; 1000 nM, DMSO control AUC in same experiment: 20657",18600
same,area under confluence curve,"HCC2279 [2]; 1000 nM, DMSO control AUC in same experiment: 29252",24500
same,area under confluence curve,"HCC2935 [3]; 1000 nM, DMSO control AUC in same experiment: 13875",10800
same,area under confluence curve,"HCC4006 [4]; 1000 nM, DMSO control AUC in same experiment: 16638",13600
same,area under confluence curve,"HCC827 [5]; 1000 nM, DMSO control AUC in same experiment: 27404",24900
same,area under confluence curve,"II-18 [6]; 1000 nM, DMSO control AUC in same experiment: 18482",11000
